Screens as filed in PubChem.
Shown are actives, neighbours in structure and some others; about 6.7% of the full set was active somewhere.
C diff growth – C. difficile growth inhibitors, primary screen, HTS | Clostridium difficile clinical isolate growth, OD600, 24 h; hits give low values | actives 0.25% (n = 86,000) | growth activity, negative = inhibition, % at 16 µg/mL (by protocol) | AID 1259249, 2017;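 active means mean growth activity at or below -80% and every replicate also at or below -80%; inconclusive means mean at or below -80% but some replicate above -80%; inactive means mean growth activity above -80%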;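 further: 0% = DMSO wells and -100% = levofloxacin 16 µg/mL wells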
Pf Dd2 inh – P. falciparum Dd2 growth inhibitors, primary screen, SYBR Green fluorescence, single dose replicates; actives 2.3% (n = 94,000); 72 h; hits give low values; activity change, % at 10 µM; in the data active means activity change below about -80%; inconclusive means no clear call, values can overlap the other calls
T cruzi growth-1 – T. cruzi intracellular proliferation inhibitors, primary screen, cell-based, beta-gal Tulahuen parasites, NIH3T3 host, luminescence. inhibition, % at 8.34 µM. T. cruzi beta-gal in NIH3T3, GalScreen luminescence, 90 h. actives 5.9% (n = 77,000);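 active means mean inhibition above about 93%, with at least 55% of replicates each passing it, limit read from the data, passing the limit was not always enough; inconclusive means only one of those two conditions holds; inactive means neither condition holds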
T cruzi growth-2 – T. cruzi intracellular proliferation inhibitors, confirmation, cell-based, NIH3T3 host, beta-gal parasite, luminescence, cherry-pick; inhibition, % at 8.35 µM; actives 72% (n = 5,600); AID 651739, 2012; shares compounds with T cruzi growth-1; T. cruzi beta-gal in NIH3T3, GalScreen luminescence, 90 h;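 active means mean replicate inhibition above about 95% and at least 55% of replicates individually reaching it, limit read from the data; inconclusive means only one of the two criteria is met; inactive means neither criterion is met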
T cruzi growth-3 – inhibitors of intracellular T. cruzi replication, confirmation, NIH3T3 host cells, beta-gal parasites, cherry-pick, set 2. shares compounds with T cruzi growth-1. T. cruzi beta-gal in NIH3T3, GalScreen luminescence, 90 h. inhibition, % at 2.09 µM. actives 21% (n = 5,600). AID 651740, 2012;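 active means mean inhibition above about 95%, with at least 55% of replicates also reaching it, limit read from the data; inconclusive means meets just one of the two conditions; inactive means meets neither condition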;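 further: plate controls were neutral control median for no effect and positive control median for full effect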
NIH3T3 tox – cytotoxicity in mouse NIH/3T3 fibroblasts, confirmation, cytotoxicity control for T. cruzi proliferation inhibitor project, cell-based, cherry-pick, single point. cytotoxicity (signal decrease), % at 8.35 µM. shares compounds with T cruzi growth-1. actives 14% (n = 5,600). AID 651742, 2012. NIH/3T3 viability, CellTiter-Glo ATP luminescence, 90 h;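 active means mean signal decrease across replicates above about 35% based on untreated-well scatter, with enough replicates individually passing, limit read from the data; inconclusive means no rule stated though some were filed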;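 further: 0% = median of neutral control wells and 100% = median of positive control wells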
NIH3T3 tox 2 – NIH/3T3 fibroblast cytotoxicity, confirmation, cytotoxicity control, cell-based, cherry-pick, single point, set 2; shares compounds with T cruzi growth-1; NIH/3T3 viability, CellTiter-Glo ATP luminescence, 90 h; inhibition, % at 24.9 µM; actives 56% (n = 5,600);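 active means mean loss of cell viability signal at or above a set limit, and enough replicates individually reaching it; inconclusive means meets only the mean limit or only the replicate share; inactive means meets neither condition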;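 further: 0% = median of neutral control wells and 100% = median of positive control wells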
An asterisk follows results filed as active; ? = inconclusive; . = no result shown.

SMILES	C diff growth	Pf Dd2 inh	T cruzi growth-1	T cruzi growth-2	T cruzi growth-3	NIH3T3 tox	NIH3T3 tox 2
COc1ccc(S(=O)(=O)N(C)C[C@@H]2Oc3cc(C#CC4CCCC4)ccc3S(=O)(=O)N([C@@H](C)CO)C[C@@H]2C)cc1	7	-75	67	.	.	.	.
O=C(N[C@H]1CC[C@@H](CCn2cc(C3(O)CCCC3)nn2)O[C@H]1CO)c1ccccc1F	.	2	-9	.	.	.	.
C[C@@H]1CN([C@H](C)CO)C(=O)c2cc(C#C[C@@H](C)O)cnc2O[C@@H]1CN(C)C(=O)c1ccccc1	2	35	74	.	.	.	.
C[C@@H]1CN([C@H](C)CO)C(=O)Cc2cc(NS(=O)(=O)c3ccccc3)ccc2O[C@@H]1CN(C)Cc1ccc(-c2ccccc2)cc1	3	14	67	.	.	.	.
CO[C@H]1CN(C)C(=O)c2cc(NC(=O)c3ccno3)ccc2OC[C@@H](C)NC[C@H]1C	.	9	11	.	.	.	.
C[C@H](CO)N1C[C@H](C)[C@@H](CN(C)C(=O)c2ccc(F)cc2)Oc2cc(-c3cccc(C#N)c3)ccc2S1(=O)=O	-7	-51	48	.	.	.	.
COc1ccc(NC(=O)N(C)C[C@@H]2OCCCC[C@H](C)Oc3ccc(NC(=O)C4CCCCC4)cc3C(=O)N([C@@H](C)CO)C[C@@H]2C)cc1	3	-76	46	.	.	.	.
COc1ccc(S(=O)(=O)N2CCCCN3[C@H](CO)[C@H](c4ccc(C#CC(C)C)cc4)[C@H]3C2)cc1	45	-69	102*	105*	98*	72*	73*
C[C@@H]1CN([C@@H](C)CO)C(=O)c2cc(NS(=O)(=O)c3ccc(Cl)cc3)ccc2O[C@@H](C)CCCCO[C@H]1CN(C)C(=O)Nc1cccc2ccccc12	-9	-77	96*	107*	102*	-13	13
Cc1ccc(S(=O)(=O)N[C@H]2CC[C@@H](CCn3cc(-c4cccc(F)c4)nn3)O[C@@H]2CO)cc1	-5	3	-14	.	.	.	.
C[C@H](CO)N1C[C@H](C)[C@H](CN(C)C(=O)Nc2cccc3ccccc23)OCCCC[C@H](C)Oc2ccc(NC(=O)c3ccccc3)cc2C1=O	-4	-46	71	.	.	.	.
C[C@@H]1CCCCO[C@H](CN(C)C(=O)Nc2ccccc2)[C@@H](C)CN([C@H](C)CO)C(=O)c2cc(NC(=O)Nc3cccc4ccccc34)ccc2O1	.	-32	52	.	.	.	.
C[C@H](CO)N1C[C@H](C)[C@@H](CN(C)Cc2ccc(Cl)c(Cl)c2)OCCCC[C@H](C)Oc2ccc(NC(=O)Cc3ccccc3)cc2C1=O	8	-74	65	.	.	.	.
C[C@H](CO)N1C[C@H](C)[C@@H](CN(C)CC2CC2)OCCCC[C@H](C)Oc2ccc(NC(=O)Nc3ccc(C(F)(F)F)cc3)cc2C1=O	9	-65	57	.	.	.	.
COc1ccc(S(=O)(=O)Nc2ccc3c(c2)C(=O)N([C@@H](C)CO)C[C@H](C)[C@H](CN(C)S(=O)(=O)c2ccc(Cl)cc2)OCCCC[C@H](C)O3)cc1	-3	-73	?	108*	91	22	21
O=C(C[C@@H]1C[C@@H]2c3cc(NS(=O)(=O)c4ccc(F)cc4)ccc3O[C@@H]2[C@@H](CO)O1)NCc1ccc(Oc2ccccc2)cc1	.	-63	18	.	.	.	.
O=C(C[C@@H]1CC[C@H]2[C@@H](COC[C@@H](O)CN2CCC(F)(F)F)O1)NCC1CCCCC1	2	-18	65	.	.	.	.
O=C(CN1CCOCC1)N1CCCCN2[C@@H](CO)[C@H](c3ccc(-c4ccccc4F)cc3)[C@@H]2C1	-12	43	?	79	73	-9	-27
CC(C)c1ccc(NC(=O)C[C@H]2CC[C@H]3[C@@H](COc4ccc(NC(=O)Nc5ccc(F)c(F)c5)cc4C(=O)N3C)O2)cc1	15	5	100*	103*	78	21	?
C[C@@H]1CN([C@H](C)CO)C(=O)Cc2cc(NC(=O)Nc3cccc4ccccc34)ccc2O[C@@H]1CN(C)Cc1ccc(Cl)c(Cl)c1	9	-10	?	108*	107*	44*	17
C[C@@H]1CN([C@H](C)CO)C(=O)c2cc(NC(=O)Nc3ccccc3)ccc2O[C@@H](C)CCCCO[C@@H]1CN(C)C(=O)Cc1ccccc1	.	-75	-6	.	.	.	.
CN1[C@@H]2Cn3c(ccc(-c4ccc(F)cc4)c3=O)[C@H]1[C@@H](C(=O)NC1CCCCC1)[C@@H]2CO	-3	16	41	.	.	.	.
CO[C@H]1CN(C)C(=O)c2ccc(NC(=O)c3ccccc3)cc2OC[C@@H](C)N(C(C)=O)C[C@@H]1C	-5	-26	20	.	.	.	.
CN1c2ccc(-c3cccc(F)c3)cc2[C@@H]2[C@@H](CCN2C(=O)C2CC2)[C@H]1CO	-10	-23	100*	102*	101*	22	91*
COc1ccc(NC(=O)Nc2ccc3c(c2)C(=O)N([C@@H](C)CO)C[C@@H](C)[C@H](CN(C)S(=O)(=O)c2c(C)noc2C)OCCCC[C@@H](C)O3)cc1	-2	-17	-70	.	.	.	.
SMILES	C diff growth	Pf Dd2 inh	T cruzi growth-1	T cruzi growth-2	T cruzi growth-3	NIH3T3 tox	NIH3T3 tox 2
C[C@@H]1CN([C@H](C)CO)S(=O)(=O)c2ccc(C3=CCCC3)cc2O[C@@H]1CN(C)Cc1ccccc1F	-2	-70	103*	99*	105*	4	107*
CC(=O)N1[C@H](CO)[C@H](c2ccccc2)C12CN(C(=O)c1ccccc1)C2	0	3	.	.	.	.	.
CN1C(=O)c2cc(NC(=O)c3ccc(F)c(F)c3)ccc2OC[C@H]2O[C@@H](CC(=O)N[C@H]3CCN(Cc4ccccc4)C3)CC[C@H]21	2	.	103*	94	73	-15	?
C[C@@H]1CCCCO[C@@H](CN(C)CC2CC2)[C@H](C)CN([C@@H](C)CO)C(=O)c2cc(NC(=O)CCCN(C)C)ccc2O1	9	31	.	.	.	.	.
Cc1ccc(S(=O)(=O)Nc2ccc3c(c2)C(=O)N([C@@H](C)CO)C[C@H](C)[C@H](CN(C)S(=O)(=O)c2ccc(Cl)cc2)O3)cc1	43	-9	.	.	.	.	.
C[C@@H]1CN([C@H](C)CO)C(=O)c2cc(NC(=O)NC3CCCCC3)ccc2O[C@H]1CN(C)Cc1ccc(-c2ccccc2)cc1	30	10	105*	104*	13	25	17
N#C[C@H]1[C@@H](c2ccc(/C=C/c3ccccc3)cc2)[C@@H](CO)N1C(=O)C1CCCC1	9	-14	?	95*	50	23	27*
C[C@H]1CN([C@@H](C)CO)C(=O)c2ccccc2-c2ccccc2CO[C@H]1CN(C)S(=O)(=O)c1ccc(F)cc1	.	76	0	.	.	.	.
Fc1cccc(-c2ccc(C3[C@H]4CNC[C@@H]3N4Cc3ccccc3F)cc2)c1 (some centres not stated)	6	-49	.	.	.	.	.
